Assay results published in PubChem BioAssay (EPA / NIEHS).
Calls of active or inactive are those of the source. The calls were made as follows: active = hit-call score of the fitted dose curve at least 0.9, where 1 is the maximum; inactive = score below 0.9.

experiment: ATG_EGR_CIS: Attagene CIS-FACTORIAL HepG2 Assay for human Early Growth Response 1 (EGR1) (AID 2282938); conditions: HepG2 Attagene CIS-FACTORIAL EGR reporter mRNA; actives raise or lower the signal
How it was run: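 After 24 h compound exposure, RNA from reporter-transfected HepG2 cells was reverse-transcribed, PCR-amplified, fluorescently labelled and resolved by capillary electrophoresis. EGR1 reporter transcript changes, up or down, were fitted against DMSO, reflecting endogenous transcription-factor activity.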

| SMILES | AC50 | outcome |
| --- | --- | --- |
| O=C1C(Cl)=C(Cl)C(=O)C(Cl)=C1Cl | 137 µM (active) | – |
| N#CCCCCC#N | – | inactive |
| CC1CCC(=O)O1 (centres undefined) | – | inactive |
| COc1cc(OC)c(OC)cc1C=O | – | inactive |
| CC(C)c1ccc(O)cc1 | – | inactive |
| C[N+](C)(C)CC(=O)[O-] | – | inactive |
| CC(C)(c1cc(Cl)c(O)c(Cl)c1)c1cc(Cl)c(O)c(Cl)c1 | 52.8 µM (active) | – |
| O=C(NCNC(=O)NC1C(=O)NC(=O)N1CO)NC1C(=O)NC(=O)N1CO (centres undefined) | – | inactive |
| [N-]=[N+]=CC(=O)OC[C@H](N)C(=O)O | – | inactive |
| COCC(=O)N(c1c(C)cccc1C)N1CCOC1=O | – | inactive |
| CC(C)CCCCCCCOP(=O)(Oc1ccccc1)Oc1ccccc1 | – | inactive |
| CCC1CCC(=O)O1 (centres undefined) | – | inactive |
| C=COCCCl | – | inactive |
| C=CCN(CC=C)C(=O)C(Cl)Cl | – | inactive |
| CC[N+](=O)[O-] | – | inactive |
| CC(Cc1ccc(C(C)(C)C)cc1)CN1C[C@@H](C)O[C@@H](C)C1 (some centres undefined) | – | inactive |
| [Cl-].[Cl-].[Cl-].[Yb+3] | – | inactive |
| CCOC(=O)N(C)N=O | – | inactive |
| O=CNC(N1CCN(C(NC=O)C(Cl)(Cl)Cl)CC1)C(Cl)(Cl)Cl (centres undefined) | – | inactive |
| CCC[N+](=O)[O-] | – | inactive |

| SMILES | AC50 | outcome |
| --- | --- | --- |
| CC(C)(O)C#N | – | inactive |
| CC(C)C#N | – | inactive |
| S=c1[nH]c2ccccc2[nH]1 | – | inactive |
| CCCCCc1cc(O)cc(O)c1 | 100 µM (active) | – |
| c1ccc(Nc2ccc3ccccc3c2)cc1 | – | inactive |
| CSc1nc(N=[N+]=[N-])nc(NC(C)C)n1 | – | inactive |
| CC=Cc1ccc2c(c1)OCO2 | – | inactive |
| Cc1ccc(OP(=O)(Oc2ccc(C)cc2)Oc2ccc(C)cc2)cc1 (tested in a mixture with another compound) | – | inactive |
| ClC1=C(Cl)[C@]2(Cl)[C@@H]3[C@@H](Cl)[C@H](Cl)C[C@@H]3[C@@]1(Cl)C2(Cl)Cl | – | inactive |
| O=S(=O)(c1ccccc1)c1ccccc1 | – | inactive |
| CCC(C)c1cc(C(C)(C)C)cc(-n2nc3ccccc3n2)c1O (centres undefined) | – | inactive |
| CC1(C)C(=O)NC(=O)NC1=O | – | inactive |
| CC(=O)/C=C/c1ccccc1 | 69.4 µM (active) | – |
| c1ccc(P(c2ccccc2)c2ccccc2)cc1 | – | inactive |
| CCOC(=O)COc1ccc(Cl)cc1Cl | – | inactive |
| CCN(CC)C(=S)S | – | inactive |
| N#Cc1cccc(C#N)c1 | – | inactive |
| O=C1Nc2ccc(Cl)cc2C(c2ccccc2)=NC1O (centres undefined) | – | inactive |
| N#CC(c1ccccc1)c1ccccc1 | – | inactive |
| C[N+](C)=CCl | – | inactive |

experiment: ATG_M_19_CIS: Attagene CIS-FACTORIAL HepG2 Assay for M19 Transcription Factor (Internal Marker) (AID 2282939); conditions: HepG2 Attagene CIS-FACTORIAL M19 internal marker reporter; actives raise or lower the signal
How it was run: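 Background-control endpoint from a multiplexed HepG2 reporter panel. Cells carrying cis-regulated reporter constructs are treated 24 h, then reporter transcripts are amplified, fluorescently labelled and sized by capillary electrophoresis. DMSO defines baseline.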

| SMILES | outcome |
| --- | --- |
| O=C1C(Cl)=C(Cl)C(=O)C(Cl)=C1Cl | inactive |
| N#CCCCCC#N | inactive |
| CC1CCC(=O)O1 (centres undefined) | inactive |
| COc1cc(OC)c(OC)cc1C=O | inactive |
| C[N+](C)(C)CC(=O)[O-] | inactive |
| CC(C)(c1cc(Cl)c(O)c(Cl)c1)c1cc(Cl)c(O)c(Cl)c1 | inactive |
| O=C(NCNC(=O)NC1C(=O)NC(=O)N1CO)NC1C(=O)NC(=O)N1CO (centres undefined) | inactive |
| [N-]=[N+]=CC(=O)OC[C@H](N)C(=O)O | inactive |
| COCC(=O)N(c1c(C)cccc1C)N1CCOC1=O | inactive |
| CC(C)CCCCCCCOP(=O)(Oc1ccccc1)Oc1ccccc1 | inactive |
| C=CCN(CC=C)C(=O)C(Cl)Cl | inactive |
| CC[N+](=O)[O-] | inactive |
| [Cl-].[Cl-].[Cl-].[Yb+3] | inactive |
| CCOC(=O)N(C)N=O | inactive |
| O=CNC(N1CCN(C(NC=O)C(Cl)(Cl)Cl)CC1)C(Cl)(Cl)Cl (centres undefined) | inactive |
| CCC[N+](=O)[O-] | inactive |

| SMILES | outcome |
| --- | --- |
| CC(C)(O)C#N | inactive |
| CC(C)C#N | inactive |
| S=c1[nH]c2ccccc2[nH]1 | inactive |
| c1ccc(Nc2ccc3ccccc3c2)cc1 | inactive |
| CC=Cc1ccc2c(c1)OCO2 | inactive |
| Cc1ccc(OP(=O)(Oc2ccc(C)cc2)Oc2ccc(C)cc2)cc1 (tested in a mixture with another compound) | inactive |
| ClC1=C(Cl)[C@]2(Cl)[C@@H]3[C@@H](Cl)[C@H](Cl)C[C@@H]3[C@@]1(Cl)C2(Cl)Cl | inactive |
| O=S(=O)(c1ccccc1)c1ccccc1 | inactive |
| CCC(C)c1cc(C(C)(C)C)cc(-n2nc3ccccc3n2)c1O (centres undefined) | inactive |
| CC(=O)/C=C/c1ccccc1 | inactive |
| CCOC(=O)COc1ccc(Cl)cc1Cl | inactive |
| CCN(CC)C(=S)S | inactive |
| N#Cc1cccc(C#N)c1 | inactive |
| O=C1Nc2ccc(Cl)cc2C(c2ccccc2)=NC1O (centres undefined) | inactive |
| N#CC(c1ccccc1)c1ccccc1 | inactive |

experiment: ATG_ERE_CIS: Attagene CIS-FACTORIAL HepG2 Assay for Estrogen Response Element (ERE) (AID 2282940); conditions: HepG2 ERE cis-reporter, Attagene RNA transcript; actives raise or lower the signal
How it was run: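 Cells used were human hepatoma HepG2, transfected with multiple reporter transcription units under cis-regulatory promoters. Reporter mRNA, read 24 h post-dosing via fluorescent RT-PCR products on capillary electrophoresis, was fitted bidirectionally relative to DMSO.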

| SMILES | outcome | AC50 |
| --- | --- | --- |
| O=C1C(Cl)=C(Cl)C(=O)C(Cl)=C1Cl | inactive | – |
| COc1cc(OC)c(OC)cc1C=O | – | 27.6 µM (active) |
| C[N+](C)(C)CC(=O)[O-] | inactive | – |
| CC(C)CCCCCCCOP(=O)(Oc1ccccc1)Oc1ccccc1 | – | 27.5 µM (active) |
| C=COCCCl | inactive | – |
| O=CNC(N1CCN(C(NC=O)C(Cl)(Cl)Cl)CC1)C(Cl)(Cl)Cl (centres undefined) | inactive | – |
| c1ccc(Nc2ccc3ccccc3c2)cc1 | – | 8.6 µM (active) |
| CSc1nc(N=[N+]=[N-])nc(NC(C)C)n1 | inactive | – |
| ClC1=C(Cl)[C@]2(Cl)[C@@H]3[C@@H](Cl)[C@H](Cl)C[C@@H]3[C@@]1(Cl)C2(Cl)Cl | inactive | – |
| CC1(C)C(=O)NC(=O)NC1=O | inactive | – |
| c1ccc(P(c2ccccc2)c2ccccc2)cc1 | – | 23.5 µM (active) |
| CCN(CC)C(=S)S | inactive | – |
| C[N+](C)=CCl | inactive | – |
